This is an account of results in PubChem BioAssay (NCATS).

Results filed as inconclusive are left out. Active and inactive are the calls of the source. Unless noted, the call rests on the fitted dose curve; in most records, active means well fitted curve in the direction sought with a large enough effect; inconclusive means small, poorly fitted or top-dose-only effect, or another doubt; inactive means no such curve, though single readings can be large; an effect the other way counts as inactive or inconclusive.

For test [1], the target named is Metallo-beta-lactamase type 2 (Klebsiella pneumoniae) (UniProt C7C422). Briefly: qHTS to identify inhibitors of the New Delhi Metallo-beta-lactamase (NDM): assay validation screen against the NCATS LOPAC Collection (AID 1794843).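 Further: nitrocefin turnover by NDM-1 measured as 485 nm absorbance at plateau; on the % scale 0 is the no-effect control and ±100 the full control effect.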 The conditions noted are these: NDM-1 enzyme, nitrocefin hydrolysis, absorbance 485 nm; series mostly up to 38.4 µM. The procedure, abridged:
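Enzyme 2 nM final, 50 mM HEPES pH 7.0, 1 uM ZnSO4, 0.01% Tween20; cpds in DMSO, preincub w/ enzyme; + nitrocefin (50 uM stock); A485 at plateau; no-enzyme column as blank.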

Test [2] deals with Glutathione peroxidase 1 (Homo sapiens) (UniProt P07203). Briefly: Primary qHTS Assay for Inhibitors of Recombinant Selenoprotein Glutathione Peroxidase 1 (GPX1) (AID 1845191). Further: nearly all actives have a fitted effect of over 65% in size. The conditions noted are these: recombinant GPX1, GR-coupled NADPH fluorescence, 15 min; series mostly up to 48.8 µM. The method in brief:
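Recombinant GPX1 (10 nM final) was preincubated with compound for 30 min at room temperature, then reacted with 1 mM GSH, 0.5 mM CHP, 0.5 mM NADPH and 100 nM glutathione reductase; NADPH fluorescence (340/450 nm) was read at 0 and 15 min.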

Test [3] deals with Phospholipid hydroperoxide glutathione peroxidase GPX4 (Homo sapiens) (UniProt P36969). The test can be described thus: Primary qHTS Assay for Inhibitors of Recombinant Selenoprotein Glutathione Peroxidase 4 (GPX4) (AID 1845192). Further: nearly all actives have a fitted effect of over 65% in size. On activity change, negative = inhibition: on the % scale 0 is the no-effect control and ±100 the full control effect. The note with it: recombinant GPX4, GR-coupled NADPH fluorescence, 15 min; series mostly up to 50 µM. The procedure, abridged:
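GR-coupled readout: 100 nM GR, 1 mM GSH, 0.5 mM NADPH; NADPH fluorescence (ex 340/em 450 nm) read at t=0 and after 15 min RT. GPX4 200 nM, preincubated 30 min with compound; substrate 0.5 mM CHP.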

Test [4] has as its target Catechol O-methyltransferase (Homo sapiens) (UniProt P21964). Briefly: Confirmatory Screen for Target Class Profiling of Small Molecule Inhibitors of Methyltransferases (AID 1745852; calls by dose curve; further: potency means the concentration at half of the fitted maximal effect; on activity change, negative = inhibition: on the % scale 0 is the no-effect control and ±100 the full control effect). The conditions noted are these: MTase-Glo luminescence, SAH detection, recombinant enzyme; measured here: COMT max response; stronger effect = lower value.
In test [5] the target is Guanidinoacetate N-methyltransferase (Homo sapiens) (UniProt Q14353). The description is as above. The note with it: MTase-Glo luminescence, SAH detection, recombinant enzyme; activity change, negative = inhibition: at 57.3 µM (top of the series) unless noted.
The target of test [6] is Nicotinamide N-methyltransferase (Homo sapiens) (UniProt P40261). The test is described as above. The conditions noted are these: MTase-Glo luminescence, SAH detection, recombinant enzyme; measured here: NNMT max response; stronger effect = lower value.
Nicotinamide N-methyltransferase (Homo sapiens), sequence (P40261 whole entry, looked up): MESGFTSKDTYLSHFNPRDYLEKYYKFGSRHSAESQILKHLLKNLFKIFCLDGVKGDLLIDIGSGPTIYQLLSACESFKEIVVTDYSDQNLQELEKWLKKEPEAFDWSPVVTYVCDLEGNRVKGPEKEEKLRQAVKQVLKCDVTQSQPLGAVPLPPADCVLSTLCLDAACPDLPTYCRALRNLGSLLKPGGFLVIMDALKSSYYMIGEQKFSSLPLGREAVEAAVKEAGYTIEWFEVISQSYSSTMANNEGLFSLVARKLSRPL
Test [7] has as its target Phenylethanolamine N-methyltransferase (Homo sapiens) (UniProt P11086). The test is described as above. The conditions noted are these: MTase-Glo luminescence, SAH detection, recombinant enzyme; measured here: PNMT max response; stronger effect = lower value.
Test [8] is described as follows: HepG2 viability counterscreen (readout 2: ATP content) against the NCATS DSHEA and TCM libraries (AID 1794840).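 Further: HepG2 cells exposed to substances for about 24 h; 0% is about no effect.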 The conditions noted are these: ATP content luminescence; series mostly up to 27.3 µM. The method in brief:
(§1)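 Readout 1: cellular protease activity, GF-AFC substrate (25 uM final, 30 min, fluorescence 380/510 nm). Readout 2: ATP content by CellTiter-Glo luminescence after 30 min at RT. Both follow ~24 h exposure of HepG2 cells (1,000/well) to substances.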

Test [9] in a line: HepG2 viability counterscreen (readout 1: protease activity) against the NCATS DSHEA and TCM libraries (AID 1794841).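 Further: cells exposed to compounds for about 24 h before the protease read; 0% is about no effect.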 The conditions noted are these: qHTS concentration series; series mostly up to 27.3 µM. The procedure, abridged:
as §1

The nature of test [10]: NCATS anti-infectives library activity on HEK293 viability as a counter-qHTS vs the C. elegans viability qHTS (AID 1745854).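 Further: HEK293 cells exposed to compounds for 24 hr before the viability read; on the % scale 0 is the no-effect control and ±100 the full control effect.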 The conditions noted are these: HEK293 viability counter-screen; series mostly up to 41.8 µM. The method in brief:
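Compounds were acoustically plated (several concentrations, 1:5, final up to 41.7 uM), then 1500 HEK293 cells added per well and incubated 24 hr at 37C, 5% CO2. CellTiter-Glo was added and luminescence read after 10 min.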

Catechol O-methyltransferase (Homo sapiens), sequence (P21964 whole entry, looked up): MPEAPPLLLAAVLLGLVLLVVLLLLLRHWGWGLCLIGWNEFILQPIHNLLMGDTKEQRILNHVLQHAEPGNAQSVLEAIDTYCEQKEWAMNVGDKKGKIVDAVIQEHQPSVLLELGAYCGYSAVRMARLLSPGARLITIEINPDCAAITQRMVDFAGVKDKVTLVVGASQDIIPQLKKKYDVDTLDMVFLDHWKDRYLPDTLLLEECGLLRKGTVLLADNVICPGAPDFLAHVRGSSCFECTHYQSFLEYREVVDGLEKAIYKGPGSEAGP
Glutathione peroxidase 1 (Homo sapiens), sequence (P07203 whole entry, looked up): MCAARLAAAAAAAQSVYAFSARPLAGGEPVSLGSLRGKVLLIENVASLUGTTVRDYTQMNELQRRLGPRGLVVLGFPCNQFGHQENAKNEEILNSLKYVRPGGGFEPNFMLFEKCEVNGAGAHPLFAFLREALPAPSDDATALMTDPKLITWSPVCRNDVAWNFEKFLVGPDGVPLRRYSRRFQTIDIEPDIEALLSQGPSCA
Phospholipid hydroperoxide glutathione peroxidase GPX4 (Homo sapiens), sequence (P36969 whole entry, looked up): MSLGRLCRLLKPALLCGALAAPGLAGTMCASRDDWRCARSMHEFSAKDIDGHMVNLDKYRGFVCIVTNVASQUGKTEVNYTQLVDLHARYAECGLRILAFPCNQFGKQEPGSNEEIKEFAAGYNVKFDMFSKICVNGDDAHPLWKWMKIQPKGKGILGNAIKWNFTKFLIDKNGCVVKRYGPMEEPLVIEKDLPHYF
Phenylethanolamine N-methyltransferase (Homo sapiens), sequence (P11086 whole entry, looked up): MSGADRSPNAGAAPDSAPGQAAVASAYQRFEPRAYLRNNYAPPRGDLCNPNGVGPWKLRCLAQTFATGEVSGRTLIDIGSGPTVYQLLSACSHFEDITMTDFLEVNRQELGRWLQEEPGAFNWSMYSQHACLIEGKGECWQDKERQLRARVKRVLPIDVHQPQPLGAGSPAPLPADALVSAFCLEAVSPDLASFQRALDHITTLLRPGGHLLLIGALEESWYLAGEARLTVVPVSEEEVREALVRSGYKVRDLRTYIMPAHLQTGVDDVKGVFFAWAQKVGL
Metallo-beta-lactamase type 2 (Klebsiella pneumoniae), sequence (C7C422 whole entry, looked up): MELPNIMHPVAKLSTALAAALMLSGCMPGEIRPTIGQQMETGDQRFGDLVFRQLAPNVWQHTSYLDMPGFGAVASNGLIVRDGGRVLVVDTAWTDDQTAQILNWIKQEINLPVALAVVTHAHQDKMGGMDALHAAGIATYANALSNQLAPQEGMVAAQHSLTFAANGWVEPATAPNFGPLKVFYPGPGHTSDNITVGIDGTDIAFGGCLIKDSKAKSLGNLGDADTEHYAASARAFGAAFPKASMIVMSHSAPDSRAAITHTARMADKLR

For the compound `C[N+](C)(C)CCOC(=O)CBr`, the Potency entry in [1], in test [2] and in test [3] was “inactive” in each case.
Take `CCCCCOc1cc2c(cc1-c1cc(/C=C/C(=O)O)ccc1O)C(C)(C)CCC2(C)C`: the activity in test [4] was -5.76%; in [6] it was -28.2%; in test [7], 0.0952%. For the same compound, in test [5], the activity change, negative = inhibition was -6.96%. Also, the Potency entry in test [2] and in [3] was “inactive” in each case.
For the compound `CC12NC(Cc3ccccc31)c1ccccc12` (configuration not stated), the Potency result in [1], in test [2] and in test [3] was “inactive” in each case.
As to `CNc1ccc2oc(C[C@H]3O[C@@]4(CC[C@H]3C)O[C@H]([C@H](C)C(=O)c3ccc[nH]3)[C@H](C)C[C@H]4C)nc2c1C(=O)O`, the activity in test [4] is -3.19%; in [6], -35.2%; in [7], -4.07%. Further, the Potency in test [5] is 34.3 µM (active). Also, the Potency entry in test [2] and in test [3] was “inactive” throughout.
Take `NC(N)=NOCC[C@H](N)C(=O)O`: the Potency result in test [1], in test [2] and in [3] was “inactive” in each case.
Regarding `O=Cc1ccco1`, the outcome in [8] and in test [9] was “inactive” throughout.
With `NC(=O)COc1c(F)cc(SCCNS(=O)(=O)c2ccccc2)cc1F`, the Potency result in test [1], in test [2] and in test [3] was “inactive” each time.
For `NCCc1ccc(S(=O)(=O)F)cc1`, the outcome in test [10] was “inactive”. In addition, the Potency entry in test [1], in test [2] and in [3] was “inactive” each time.
Consider `N[C@@]1(C(=O)O)CC[C@@H](C(=O)O)C1`, for which the Potency result in test [1], in test [2] and in test [3] was “inactive” in each case.
`CCCN(CCC)CCc1ccc(O)c(O)c1`: the activity in test [4] is 153%; in test [6] it was -2.74%; in test [7], -0.0665%. The activity change, negative = inhibition in test [5] turned out to be 6.88%. Also, the Potency result in test [1], in test [2] and in [3] was “inactive” in each case.
Consider `COc1ccc(CNC(=O)/C=C/c2ccc3[nH]cc(CCN(C)C)c3c2)cc1`, for which the Potency entry in [1], in test [2] and in test [3] was “inactive” in each case.
As to `O=c1ccc2[nH]cc(C3=CCNCC3)c2[nH]1`, the Potency result in [1], in test [2] and in test [3] was “inactive” throughout.
With `NCCCP(=O)(O)O`, the Potency entry in [1], in test [2] and in [3] was “inactive” each time.
For the compound `O=[N+]([O-])/C=C/c1ccc2c(c1)OCO2`, the Potency entry in [1], in test [2] and in [3] was “inactive” each time.
